Values joined by “and” are separate entries in the source; they are usually repeats but may differ in a detail not shown here. Equal entries are not always repeated. Results filed as inconclusive are left out. A number with no mark means an inactive call. Active and inactive are the calls of the source. The call rests on the fitted dose curve; in most records, active means well fitted curve in the direction sought with a large enough effect; inconclusive means small, poorly fitted or top-dose-only effect, or another doubt; inactive means no such curve, though single readings can be large; an effect the other way counts as inactive or inconclusive.

Results on 32 compounds are retold here after PubChem BioAssay (NCATS).

A short description of assay [1]: Viability qHTS for spleen associated tyrosine kinase inhibitor (SYKi) naive MV4-11 cells (AID 1963823). Further: nearly all actives have a fitted effect of over 40% in size. The gist of the method:
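SYK inhibitor-naive MV4-11 cells, 500 per well, exposed to compounds for 72 hr at 37 C, 5% CO2. Viability read as CellTiter-Glo luminescence after 10 min at room temperature.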

Assay [2] in a line: Quantitative highthroughput screen to assess conditional lethalithy of NOMO1 cells grown in RPMI1640 with dialyzed fetal bovine serum (RPMI+ds) (AID 1963877). Further: nearly all actives have a fitted effect of over 30% in size. The gist of the method:
(§1)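 Each medium arm—HPLM with 10% dialyzed FBS, or RPMI1640 with 5 mM glucose and 10% untreated or dialyzed FBS—was screened against an 11-point, 3-fold compound titration for 48 h at 37 °C, with CellTiter-Glo luminescence as endpoint.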

Assay [3] is described as follows: Quantitative highthroughput screen to assess conditional lethalithy of NOMO1 cells grown in Human Plasma-Like Medium with dialyzed fetal bovine serum (HPLM+ds) (AID 1963878). Further: nearly all actives have a fitted effect of over 35% in size. The gist of the method: as §1
Assay [4] is described as follows: Quantitative highthroughput screen to assess conditional lethalithy of P12 Ichikawa cells grown in Human Plasma-Like Medium with dialyzed fetal bovine serum (HPLM+ds) (AID 1963879). Further: nearly all actives have a fitted effect of over 35% in size. As to conditions: Potency: viability. The gist of the method: as §1
Assay [5] can be described thus: Quantitative highthroughput screen to assess conditional lethalithy of P12 Ichikawa cells grown in RPMI1640 with dialyzed fetal bovine serum (RPMI+ds) (AID 1963880). Further: nearly all actives have a fitted effect of over 35% in size. As to conditions: Potency: P12-Ichikawa viability. The gist of the method: as §1
The nature of assay [6]: Quantitative highthroughput screen to assess conditional lethalithy of P12 Ichikawa cells grown in RPMI1640 with untreated serum (RPMI+s) (AID 1963881). Further: nearly all actives have a fitted effect of over 35% in size. As to conditions: Potency: viability. The gist of the method: as §1
Assay [7] in a line: Quantitative highthroughput screen to assess conditional lethalithy of SEM cells grown in Human Plasma-Like Medium with dialyzed fetal bovine serum (HPLM+ds) (AID 1963882). Further: nearly all actives have a fitted effect of over 35% in size. The essentials:
as §1

Assay [8] in a line: Quantitative highthroughput screen to assess conditional lethalithy of SEM cells grown in RPMI1640 with unreated serum (RPMI+s) (AID 1963883). Further: nearly all actives have a fitted effect of over 35% in size. The gist of the method: as §1
Assay [9] can be described thus: Quantitative highthroughput screen to assess conditional lethalithy of SEM cells grown in RPMI1640 with dialyzed fetal bovine serum (RPMI+ds) (AID 1963884). Further: nearly all actives have a fitted effect of over 35% in size. The essentials: as §1
Assay [10] can be described thus: Cellular viability qHTS for adrenocortical cancer (ACC) cell line SW-13 (AID 1963989). Further: nearly all actives have a fitted effect of over 65% in size.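 On activity (max response): cells grown in serum-free medium with ITS supplement; on the % scale 0 is the no-effect control and ±100 the full control effect.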 As to conditions: SW-13 ACC cells viability, CellTiter-Glo, 48 h; activity (max response): stronger effect = lower value. The essentials:
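SW-13 cells in ITS-supplemented serum-free DMEM were plated overnight, then exposed for 48 h at 37C to compound titrations (up to 46 uM final). Viability was read by CellTiter-Glo luminescence; four-parameter logistic fits gave IC50 and efficacy.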
A general note: Quantitative high-throughput screening tests each substance at several concentrations.

The nature of assay [11]: Cellular viability qHTS for adrenocortical cancer (ACC) cell line NCI-H295R (AID 1963990). Further: nearly all actives have a fitted effect of over 60% in size. The essentials: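 Luminescent ATP read-out (CellTiter-Glo, 20 min RT) after 48 h drug exposure of NCI-H295R cells; a titration up to 46 uM final. Data normalized to doxorubicin (100% inhibition) and DMSO (0%); 4-parameter fit gives IC50, max response.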
Potency means the concentration at half of the fitted maximal effect.

Regarding `COc1ccccc1-c1cccc(-c2c(O)c3cc(C#N)c(Cl)cc3[nH]c2=O)c1`, the Potency entry in assay [1] and in assay [11] was “inactive” in each case. The Potency was 19.1 µM (active) in [2]; 6.79 µM (active) in [3]; 4.81 µM (active) in assay [4]; 8.55 µM (active) in [5]; 10.8 µM (active) in assay [6]; 8.55 µM (active) in [7]. The Potency in assay [8] is 2.7 µM (active); in [9] it was 5.4 µM (active). For the same compound, in [10], the activity (max response) was -20.9%.

Consider `COc1ccc(CNC(=O)c2cc(-c3cncc(Cl)c3)cnc2-c2ccccn2)nc1OC`, for which the Potency entry in assay [1] and in assay [11] was “inactive” throughout. The activity (max response) in assay [10] is -20.5%.

Regarding `COc1cc(NS(=O)(=O)c2ccc(N)cc2)nc(C)n1`, the Potency entry in assay [1] and in assay [11] was “inactive” throughout. Also, the activity (max response) in [10] was 1.38%.

Regarding `CCN(CC)CCCC[C@H](NC(=O)[C@H](CC(C)C)NC(=O)[C@H](C)NC(=O)[C@H](Cc1ccccc1)NC(=O)c1ccc(C(C)(C)C)cc1)C(=O)N[C@@H](CO)C(=O)OC`, the Potency entry in assay [1] and in assay [11] was “inactive” in each case. In addition, the activity (max response) in assay [10] is -29.2%.

For the compound `Cc1ccc([N+](=O)[O-])cc1S(=O)(=O)N(C)/N=C/c1cnc2ccc(Br)cn12`, the Potency in assay [1] is 16.4 nM (active) and 26.3 nM (active); in [10], 0.282 µM (active); in [11] it was 0.282 µM (active).

As to `CCCC(=O)OCOC(=O)C1=C(C)NC(C)=C(C(=O)OC)C1c1cccc(Cl)c1Cl` (configuration not stated), the Potency result in [1] was “inactive”. Besides, the activity (max response) in assay [10] was 6.2%.

On to `COC(=O)[C@H]1[C@H]2C[C@@H]3c4[nH]c5cc(OC)ccc5c4CCN3C[C@H]2C[C@@H](OC(=O)COc2ccc(OC)cc2)[C@@H]1OC`, for which the Potency entry in assay [1] was “inactive”. The activity (max response) in assay [10] was -9.25%.

As to `CN1C(CSCC(F)(F)F)Nc2cc(Cl)c(S(N)(=O)=O)cc2S1(=O)=O` (configuration not stated), the Potency result in [1] and in assay [11] was “inactive” throughout. The activity (max response) in assay [10] is -6.86%.

Take `O=C1NC(=O)/C(=C\c2ccc(-c3ccc(F)cc3)o2)S1`: in assay [1], the Potency was 14.8 µM (active). Further, in assay [10], the activity (max response) is 3.49%. The Potency result in assay [11] is “inactive”.

In the case of `CCCCC1=NC2(CCCC2)C(=O)N1Cc1ccc(-c2ccccc2-c2nn[nH]n2)cc1`, the Potency result in [1] and in [11] was “inactive” in each case. In assay [10], the activity (max response) is 8.5%.

Take `O=C(NNc1ccccc1)c1ccncc1`: the Potency entry in assay [1] and in assay [11] was “inactive” in each case. In addition, the activity (max response) in assay [10] is 1.69%.

For `Cc1cc2c(OCC(CNC(C)(C)C)OC(=O)c3ccccc3)cccc2[nH]1` (configuration not stated), the Potency result in assay [1] is “inactive”. Further, in [10], the activity (max response) was 7.67%.

Turning to `CC(=O)N(c1onc(C)c1C)S(=O)(=O)c1ccc(N)cc1`, in [1], the Potency entry is “inactive”. For the same compound, in [10], the activity (max response) is 0.743%.

In the case of `CC(C)(C)C(=O)N1N=CC[C@H]1c1ccccc1`, the Potency in assay [1] was 2.35 µM (active). Besides, the activity (max response) in assay [10] is 3.19%.

In the case of `COc1ccc(-c2cc(=S)ss2)cc1`, the Potency entry in assay [1] and in assay [11] was “inactive” throughout. Also, the activity (max response) in assay [10] was -5.69%.

As for `O=C1C(c2[nH]c3ccccc3c2O)=Nc2ccccc21`, the Potency result in assay [1] and in assay [11] was “inactive” throughout. Moreover, the activity (max response) in assay [10] is -0.538%.

Regarding `OCc1ccc(Cl)cc1Cl`, the Potency in [1] is 0.0067 µM (active). In addition, the activity (max response) in assay [10] is -2%.

Take `CSCC[C@H](NC(=O)[C@H](Cc1c[nH]c2ccccc12)NC(=O)CCNC(=O)OC(C)(C)C)C(=O)N[C@@H](CC(=O)O)C(=O)N[C@@H](Cc1ccccc1)C(N)=O`: in [1], the Potency result is “inactive”. The activity (max response) in assay [10] was 1.93%.

With `Cc1ccc(O)c(-n2nc3ccccc3n2)c1`, the Potency result in assay [1] and in [11] was “inactive” in each case. The activity (max response) in assay [10] is -8.34%.

As to `Nc1ncnc(Nc2ccc(OCc3ccccc3)c(Cl)c2)c1/C=N/OCCN1CCOCC1`, the Potency in assay [1] was 8.33 µM (active); in assay [10] it was 17.8 µM (active).

Consider `O=C(CCCN1CC=C(n2c(=O)[nH]c3ccccc32)CC1)c1ccc(F)cc1`, for which the Potency entry in assay [1] and in [11] was “inactive” each time. Moreover, the activity (max response) in assay [10] is -10.3%.

For the compound `Oc1cccc2[nH]ccc12`, the Potency in assay [1] was 5.31 µM (active). For the same compound, the activity (max response) in assay [10] is 11.5%. Also, in assay [11], the Potency result is “inactive”.

With `O=C(CCN1CCN(CCO)CC1)N1c2ccccc2Sc2ccc(C(F)(F)F)cc21`, the Potency result in assay [1] and in assay [11] was “inactive” in each case. In addition, in [10], the activity (max response) is -5.01%.

On to `CCN(CC)C(=O)Cc1csc(NS(=O)(=O)c2cccc(Cl)c2C)n1`, for which the Potency result in assay [1] and in assay [11] was “inactive” throughout. Moreover, in assay [10], the activity (max response) is -19.2%.

For the compound `CCC(=O)O[C@H]1[C@H](O[C@@H]2[C@@H](C)[C@H](O[C@H]3C[C@@](C)(OC)[C@@H](O)[C@H](C)O3)[C@@H](C)C(=O)O[C@H](CC)[C@@](C)(O)[C@H](O)[C@@H](C)C(=O)[C@H](C)C[C@@]2(C)O)O[C@H](C)C[C@@H]1N(C)C`, the Potency result in assay [1] is “inactive”. The activity (max response) in assay [10] was 0.809%.

For `O=S(=O)(O)c1ccc2cc(N=Nc3cc(S(=O)(=O)O)c4cccnc4c3O)ccc2c1`, the Potency result in [1] was “inactive”. The activity (max response) in [10] is -15.7%.

Consider `CN1C(N)=N[C@](C)(c2cc(NC(=O)c3ccc(F)cn3)ccc2F)CS1(=O)=O`, for which the Potency entry in assay [1] and in assay [11] was “inactive” throughout. Also, the activity (max response) in assay [10] is -4.84%.

With `Clc1ccc2c(c1)Nc1ccccc1S2`, in [1], the Potency result is “inactive”. In addition, in [10], the activity (max response) is -11.9%.

Regarding `FC(F)(F)c1ccccc1-n1ccnc1`, the Potency result in assay [1] and in assay [11] was “inactive” each time. Also, the activity (max response) in assay [10] is 17.5%.

With `Cc1oc(-c2ccccc2)nc1CCC(=O)c1ccc(CC2SC(=O)NC2=O)cc1` (configuration not stated), in [1], the Potency result was “inactive”. Also, in [10], the activity (max response) is -12.1%.

In the case of `Cc1cc(CCCOc2c(C)cc(-c3noc(C(F)(F)F)n3)cc2C)on1`, the Potency entry in assay [1] and in [11] was “inactive” throughout. Moreover, the activity (max response) in [10] is -14.2%.

As for `CCCCCCCCCCCCSCCOCCO`, the Potency entry in [1] and in [11] was “inactive” each time. For the same compound, the activity (max response) in assay [10] is -3.34%.
